Hit rate of the full screen: of about 16,000 compounds, about 5,100 (32%) were called active. Not shown: some 25% with an inconclusive outcome. Calls follow the shape of the dose curve; as a rule, active = well fitted curve in the direction sought with a large enough effect; inconclusive = small, poorly fitted or top-dose-only effect, or effect the other way; inactive = no such curve, though single readings can be large or run the other way. The list shows a part of the results.

The AC50 is the midpoint of the concentration-response curve, whichever way the signal moves.
% is scaled to controls: 0 for no effect and ±100 for the full control effect.

For the experiment, the target named is Cytochrome P450 3A4 (Homo sapiens) (UniProt P08684). Put plainly: Cytochrome panel assay with activity outcomes. The following applies: recombinant CYP, pro-luciferin dealkylation, luminescence, p450-cyp3a4; series mostly up to 57.1 µM; activity, negative = inhibition: at the top concentration.
Cytochrome P450 3A4 (Homo sapiens), sequence (P08684 whole entry, looked up): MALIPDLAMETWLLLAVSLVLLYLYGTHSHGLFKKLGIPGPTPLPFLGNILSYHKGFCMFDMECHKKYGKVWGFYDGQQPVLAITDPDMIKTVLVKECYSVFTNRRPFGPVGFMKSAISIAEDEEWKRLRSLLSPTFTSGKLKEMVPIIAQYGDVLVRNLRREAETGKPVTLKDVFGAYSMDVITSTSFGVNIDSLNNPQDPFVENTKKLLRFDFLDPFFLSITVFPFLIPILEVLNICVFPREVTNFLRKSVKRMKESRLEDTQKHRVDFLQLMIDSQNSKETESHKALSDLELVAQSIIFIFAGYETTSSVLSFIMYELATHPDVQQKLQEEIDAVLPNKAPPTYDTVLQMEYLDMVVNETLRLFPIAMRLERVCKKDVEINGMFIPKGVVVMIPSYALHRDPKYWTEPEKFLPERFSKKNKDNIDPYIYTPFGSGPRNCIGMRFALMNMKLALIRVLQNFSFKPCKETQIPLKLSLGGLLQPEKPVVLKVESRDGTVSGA
For `CC(=O)OC[C@@H]1O[C@H](CCO/N=C(\C)CCC(=O)OC[C@@H]2O[C@H](C#Cc3ccccc3)C=C[C@@H]2Oc2ccc(C)cc2)C=C[C@@H]1OC(C)=O`, the AC50 is 3.16 µM (active). On to `COc1cc(CN2CCN(C(=O)CC(C)C)CC2)cc(OC)c1OC`, for which the “activity, negative = inhibition” value is 3.38% (inactive). For `CC1(C)c2ssc(=S)c2-c2ccccc2N1C(=O)CSC1=NCCS1`, the AC50 was 1.78 µM (active). Consider `Cc1ccccc1/C=C1\OC(=O)c2ccccc21`, for which the “activity, negative = inhibition” value was -28.4% (inactive).

For `CN(C)c1ccc(-c2cc(Nc3ccc(F)cc3)ncn2)cc1`, the AC50 is 10 µM (active). Take `CN(C)c1ncc2nc(-c3cc(F)cc(F)c3)c(=O)n(C[C@H]3CCCO3)c2n1`: the AC50 entry was “inactive”.

As to `N[C@](CC1c2ccccc2Oc2ccccc21)(C(=O)O)[C@@H]1C[C@@H]1C(=O)O`, the “activity, negative = inhibition” value was -17.2% (inactive). As for `COc1ccc(S(=O)(=O)N2CCCN(CC(=O)Nc3ccc(OC)c(Cl)c3)CC2)cc1`, the AC50 was 7.94 µM (active). For `Cn1ncc([N+](=O)[O-])c1C(=O)N1CCOCC1`, the activity, negative = inhibition is -9.46% [at 2.29 µM] (inactive).

Consider `COc1ccc2nc(N3CCCC(C(=O)NCCCN4CCN(C)CC4)C3)sc2c1` (stereo not drawn), for which the “activity, negative = inhibition” value is -20.9% (inactive). On the same count and under the same terms, the figure for `CCNc1ncc2nc(-c3cc(F)cc(F)c3)c(=O)n(CCC#N)c2n1` is -5.56% (inactive). On to `COc1ccc(-c2nc3cnc(OC)nc3n(C)c2=O)cc1`, for which the concentration at half-maximal activity (AC50) is 25.1 µM (active). As for `CCC(CC)C(=O)NCCN1CCN(C(=O)C(CC)CC)CC1`, the activity, negative = inhibition is 2.98% [at 2.29 µM] (inactive). For `OCCCNCc1ccccn1`, the activity, negative = inhibition was -7.75% [at 11.4 µM] (inactive).

Turning to `CCN(CC)S(=O)(=O)c1cc(C(=O)OC)ccc1Cl`, the “activity, negative = inhibition” value is 9.82% (inactive). As to `COc1ccc(C(=O)NC(=S)NC(C)C)cc1Br`, the “activity, negative = inhibition” value is -28.4% (inactive). For the compound `O=C(Nc1cnn(Cc2ccc(Cl)cc2Cl)c1)c1cc(-c2cccs2)on1`, the AC50 is 10 µM (active). For `Cc1ccc(Nc2ncccc2C(=O)NCc2cccs2)c(C)c1`, the AC50 is 12.6 µM (active). Turning to `O=C(NC1CCCC1)C(c1ccsc1)N(Cc1ccccc1)C(=O)Cc1cccs1` (stereo not drawn), the AC50 is 2 µM (active). Consider `O=C(c1cnc(N2CCN(c3ncccn3)CC2)c2ccccc12)N1CCN(c2ccccn2)CC1`, for which the “activity, negative = inhibition” value was -7.43% [at 11.4 µM] (inactive).

For `Cc1nc2nc[nH]n2c(=O)c1NC(=O)CC12CC3CC(CC(C3)C1)C2`, the “activity, negative = inhibition” value is -23.4% (inactive).

In the case of `CCSc1nc2nc(C)cc(C)n2n1`, the “activity, negative = inhibition” value was -7.32% (inactive). As for `COc1ccc(CNC(=O)Nc2cccs2)cc1OC`, the AC50 is 22.4 µM (active). With `COCCn1c(=O)c(C)nc2cncnc21`, the AC50 was 12.6 µM (active). With `O=C(CCN1C(=O)C2C3C=CC(C3)C2C1=O)N1CCN(c2cccc(Cl)c2)CC1` (stereo not drawn), the AC50 was 1.12 µM (active). Still for that read-out and setting: the figure for `O=C(Nc1nccs1)c1sc2cc(Cl)ccc2c1Cl` is 10 µM (active). Regarding `c1ccc(-n2cnc3cc(NCc4cccs4)ccc32)cc1`, the AC50 was 7.08 µM (active). `Cc1noc(C)c1-c1cc(N2CCN(C)CC2)ncn1`: the “activity, negative = inhibition” value was 40.2% (inactive).

For `Cc1ccc(C(C2C(=O)CC(C)(C)CC2=O)C2C(=O)CC(C)(C)CC2=O)s1`, the “activity, negative = inhibition” value is -24% (inactive). Regarding `CCCN(CCO)Cc1ccc(F)c(Br)c1`, the “activity, negative = inhibition” value is -0.689% (inactive).

In the case of `O=C(Nc1cccc(C(F)(F)F)c1)C1CCCN1S(=O)(=O)c1cccc2cccnc12` (stereo not drawn), the AC50 was 11.2 µM (active).

For the compound `CC(C)(C)[Si](C)(C)c1c2c(nc3ccc(OCc4ccccc4)cc13)-c1cccc(=O)n1C2`, the AC50 is 15.8 µM (active). In the case of `Cc1ccc(C(=O)Nc2c(C#N)c(C)c(C)n2Cc2ccccc2)cc1`, the AC50 is 10 µM (active).

In the case of `CCn1ncc(/C=C/C(=O)NCc2cn(C)nc2C)c1C`, the “activity, negative = inhibition” value was -2.52% (inactive). In the case of `CC(C)OC(=O)CC12CN(C)CC(CC(=O)OC(C)C)(CN(C)C1)C2=O`, the “activity, negative = inhibition” value was 15.3% [at 2.29 µM] (inactive).

For `COc1cccc(Cn2c(=O)c(-c3cc(F)cc(F)c3)nc3cnc(N(C)C)nc32)c1`, the “activity, negative = inhibition” value was -27.5% (inactive). `O=c1nc2ccccc2c2n1CC(CN1CCN(c3cccc(Cl)c3)CC1)N2` (stereo not drawn): the “activity, negative = inhibition” value was 15.2% (inactive). On to `COCCN(C(=O)C(C)C)c1nnc(-c2ccc(C)cc2)s1`, for which the “activity, negative = inhibition” value was 12.8% (inactive). For `CCOC(=O)N/N=C1/C[C@@H](O)[C@@H](O)[C@@H]2[C@@H]3C(=O)N(Cc4ccccc4)C(=O)[C@H]3CC[C@@H]12`, the activity, negative = inhibition is -18.3% [at 11.4 µM] (inactive). As to `CCCCC1CCC(c2nc(-c3ccccn3)no2)CC1` (stereo not drawn), the activity, negative = inhibition is 5.4% [at 2.29 µM] (inactive).

As for `COc1ccc2c(c1)C(=NN)c1cc(OC)ccc1-2`, the AC50 is 20 µM (active). On to `Nc1nc(Cl)cc(N2CCC(c3cc(-c4ccc(Cl)cc4Cl)n[nH]3)CC2)n1`, for which the AC50 is 20 µM (active). With `O=C(NN=C1C2CC3CC(C2)CC1C3)c1ccncc1`, the AC50 was 25.1 µM (active).

In the case of `COc1ccc(Cl)cc1NC(=O)NCCCl`, the “activity, negative = inhibition” value is -28.3% (inactive). Regarding `Cc1ccc(OCC(=O)NNC(=O)c2cc3ccccc3o2)cc1`, the “activity, negative = inhibition” value is -23.5% (inactive). The same measure, in the same setting: with `O=P(O)(CCc1ccccc1)C(O)c1ccccc1` (stereo not drawn) the figure was 2.84% [at 11.4 µM] (inactive). For the compound `CCOC(=O)c1ccccc1OCc1cc(/C=N/n2cnnc2)ccc1OC`, the “activity, negative = inhibition” value is 14.7% (inactive).

As for `O=C(NCc1ccco1)C(c1ccccc1)N(C(=O)Cc1cccs1)c1ccccc1F` (stereo not drawn), the concentration at half-maximal activity (AC50) was 0.794 µM (active).

The values are drawn from PubChem BioAssay AID1851 (National Center for Advancing Translational Sciences (NCATS), 2009).
